PubChem BioAssay (Tox21)
Inconclusive results are not listed. The source made the active and inactive calls. Unless noted, calls come from the whole dose curve; as a rule, active = well fitted curve in the direction sought with a large enough effect in the repeat runs; inconclusive = weak or mixed curves; inactive = no such curve, though single readings can be large; an effect the other way counts as inactive or inconclusive.

How the values were obtained:
[1] = qHTS assay for small molecules that induce genotoxicity in human embryonic kidney cells expressing luciferase-tagged ATAD5 (AID 651632); note: nearly all actives have a fitted effect of over 15% in size
Summary of the method: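 A rise in luciferase signal from ATAD5-tagged HEK293T cells marks genetic stress. Cells were exposed to compounds for 16 hr at 37C, 5% CO2, then luciferase was quantified after a 30 min room-temperature incubation with Amplite.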

[2] = qHTS assay for small molecule disruptors of the mitochondrial membrane potential - cell viability (AID 720634; calls by dose curve;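 note: human HepG2 liver cancer cells; series mostly up to about 83 µM; nearly all actives have a fitted effect of over 20% in size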)
Summary of the method: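 Cytotoxicity was quantified from ATP content by CellTiter-Glo luminescence in the same wells as the MMP dye read-out. HepG2 (2,000 cells/well) were plated overnight and exposed to compounds for 1 hr at 37 C.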

[3] = qHTS assay to test for compound auto fluorescence at 590 nm (red) in HepG2 cells (AID 720674)
Summary of the method: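 Rose Bengal sodium served as the red fluorophore standard. HepG2 monolayers (overnight attachment, MEM with 10% FBS) were exposed to test compounds for 1 hr at 37 C and read at Ex 540/Em 590 nm.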

[4] = qHTS assay to test for compound auto fluorescence at 535 nm (green) in HepG2 cells (AID 720675)
[5] = qHTS assay to test for compound auto fluorescence at 460 nm (blue) in HEK293 cells (AID 720678)
Summary of the method: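 Measured: blue fluorescence (Ex 405/Em 460 nm) of compound-treated HEK293 cells, incubated overnight at 37C with 5% CO2 and scaled to triamterene equivalents.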

[6] = qHTS assay to test for compound auto fluorescence at 590 nm (red) in HEK293 cells (AID 720679)
Summary of the method: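 Using HEK293 cells at 2,000 per well, the screen added 23 nL of each compound after cell attachment and incubated overnight (37C, 5% CO2). The plate reader then captured red-label fluorescence, Ex/Em 540/590nm.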

[7] = qHTS assay to test for compound auto fluorescence at 535 nm (green) in HEK293 cells (AID 720680)
[8] = qHTS assay to test for compound auto fluorescence at 460 nm (blue) in HEK293 cell free culture (AID 720681)
Summary of the method: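 Test compounds were pinned into cell-free culture medium (DMEM with 10% FBS) and fluorescence was read directly at Ex/Em 405/460 nm. Signals were expressed as fluorescence equivalents of triamterene, with DMSO vehicle as control.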

[9] = qHTS assay to test for compound auto fluorescence at 535 nm (green) in HEK293 cell free culture (AID 720682)
Summary of the method: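 Using fluorescein as calibrant, autofluorescence was quantified at 485/535 nm in cell-free DMEM containing 10% FBS after pintool addition of compound or vehicle.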

[10] = qHTS assay to test for compound auto fluorescence at 590 nm (red) in HEK293 cell free culture (AID 720683)
Summary of the method: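 Tox21 10K library compounds were pinned into cell-free DMEM with 10% FBS and fluorescence was read at excitation 540 nm. Activity is expressed as Rose Bengal sodium equivalency.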

[11] = qHTS assay to test for compound auto fluorescence at 590 nm (red) in HepG2 cell free culture (AID 720684)
Summary of the method: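 Readout: intrinsic compound fluorescence at 590 nm emission after 540 nm excitation, scaled to Rose Bengal sodium. Matrix was cell-free MEM with 10% FBS; DMSO vehicle wells served as control.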

[12] = qHTS assay to test for compound auto fluorescence at 460 nm (blue) in HepG2 cell free culture (AID 720685)
Summary of the method: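 Cell-free plates of MEM plus 10% FBS received 23 nL compound or DMSO vehicle; blue-channel (405/460 nm) intensity scored against triamterene as reference fluorophore.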

[13] = qHTS assay to test for compound auto fluorescence at 535 nm (green) in HepG2 cell free culture (AID 720686)
[14] = qHTS assay to test for compound auto fluorescence at 460 nm (blue) in HepG2 cells (AID 720687)
Summary of the method: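 Cells (2,000/well in MEM with 10% FBS) attached overnight at 37 C, then were exposed to compound or DMSO for 1 hr at 37 C, 5% CO2. Fluorescence read at Ex/Em 405/460 nm, expressed as triamterene-equivalent signal.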

[15] = biological target: Glucocorticoid receptor (Homo sapiens) (UniProt P04150); test: qHTS assay to identify small molecule agonists of the glucocorticoid receptor (GR) signaling pathway (AID 720691; active = well fitted activation curve with a large enough effect in the signal ratio in the repeat runs, not every such curve was filed as active; the % refers to the signal ratio)
Glucocorticoid receptor (Homo sapiens), sequence (P04150 whole entry, looked up): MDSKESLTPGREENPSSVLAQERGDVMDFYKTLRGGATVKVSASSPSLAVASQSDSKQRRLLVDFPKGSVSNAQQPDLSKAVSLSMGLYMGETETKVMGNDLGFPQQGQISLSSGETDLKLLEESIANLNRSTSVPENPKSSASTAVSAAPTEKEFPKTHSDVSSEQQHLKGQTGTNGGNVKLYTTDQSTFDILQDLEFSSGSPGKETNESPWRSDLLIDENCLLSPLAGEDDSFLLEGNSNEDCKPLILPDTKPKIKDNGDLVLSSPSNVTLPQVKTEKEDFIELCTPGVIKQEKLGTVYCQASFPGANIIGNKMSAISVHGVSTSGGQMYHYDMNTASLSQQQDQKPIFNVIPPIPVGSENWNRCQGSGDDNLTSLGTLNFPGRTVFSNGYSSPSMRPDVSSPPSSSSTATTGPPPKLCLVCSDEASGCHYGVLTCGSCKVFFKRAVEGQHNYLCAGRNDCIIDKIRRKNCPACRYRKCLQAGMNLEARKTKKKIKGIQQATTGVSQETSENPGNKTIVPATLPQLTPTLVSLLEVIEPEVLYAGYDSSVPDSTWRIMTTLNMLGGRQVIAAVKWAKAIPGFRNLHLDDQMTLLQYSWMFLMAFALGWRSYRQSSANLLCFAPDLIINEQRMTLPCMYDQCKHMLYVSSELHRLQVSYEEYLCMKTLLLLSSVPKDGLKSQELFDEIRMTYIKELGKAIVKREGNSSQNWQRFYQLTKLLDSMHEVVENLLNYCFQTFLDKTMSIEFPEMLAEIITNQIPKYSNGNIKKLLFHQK
Summary of the method: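 Agonist-mode qHTS in HeLa cells stably expressing a glucocorticoid-response-element beta-lactamase reporter. Fluorescence intensity read with FRET substrate (2 h, room temperature) after 18 h compound treatment at 37 C.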

[16] = qHTS assay for small molecule agonists of the p53 signaling pathway - cell viability (AID 651633; calls by dose curve;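 note: p53RE-bla HCT reporter cells with a stable beta-lactamase p53 reporter; series mostly up to about 83 µM; nearly all actives have a fitted effect of over 30% in size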)
Summary of the method: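 p53RE-bla cells, seeded at 4,000 per well and rested 5 h at 37 C/5% CO2, received compounds in DMSO for 16 h at 37 C. CellTiter-Glo was then added, and luminescence was read after 30 min at room temperature to gauge cytotoxicity.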

[17] = qHTS assay for small molecule disruptors of the mitochondrial membrane potential (AID 720635)
Summary of the method: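 HepG2 cells (2,000/well) attached overnight at 37C, then took compound for 1 hr at 37C, 5% CO2. Mito-MPS dye was added for 30 min; fluorescence was read at 490/535 nm (monomers) and 540/590 nm (aggregates).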

[18] = biological target: Glucocorticoid receptor (Homo sapiens) (UniProt P04150); test: qHTS assay to identify small molecule antagonists of the glucocorticoid receptor (GR) signaling pathway (AID 720692; active = well fitted inhibition curve with a large enough effect in the signal ratio in the repeat runs, not every such curve was filed as active; the % refers to the signal ratio)
Summary of the method: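 Inhibition of dexamethasone-driven (5 nM final) beta-lactamase expression was measured in GRE-reporter HeLa cells over 18 h at 37C. Fluorescence was read after 2 h with the B/G FRET substrate at room temperature.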

[19] = qHTS assay for small molecules that induce genotoxicity in human embryonic kidney cells expressing luciferase-tagged ATAD5 - cell viability (AID 651634; calls by dose curve; note: nearly all actives have a fitted effect of over 25% in size)
Summary of the method: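 Cytotoxicity counter-readout: after 15.5 hr compound treatment at 37C, live-cell protease activity in ATAD5-luciferase HEK293T cells measured by CellTiter-Fluor fluorescence, 30 min development at 37C.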
% is set by controls: 0 for no effect and ±100 for the full control effect.

CCCCCCCC[Si](OCC)(OCC)OCC
inactive: outcome [1] | outcome [2] | outcome [3] | outcome [4] | outcome [5] | outcome [6] | outcome [7] | outcome [8] | outcome [9] | outcome [10] | outcome [11] | outcome [12] | outcome [13] | outcome [14] | Potency [15]

CCCCCCCCCCCCC1CO1 (stereo not given)
inactive: outcome [16] | Potency [17] | outcome [3] | outcome [4] | outcome [5] | outcome [6] | outcome [7] | outcome [8] | outcome [9] | outcome [10] | outcome [11] | outcome [12] | outcome [13] | outcome [14] | Potency [15] | outcome [18]

CCC(CO)CO
inactive: outcome [1] | outcome [16] | outcome [2] | outcome [3] | outcome [4] | outcome [5] | outcome [6] | outcome [7] | outcome [8] | outcome [9] | outcome [10] | outcome [11] | outcome [12] | outcome [13] | outcome [14] | Potency [15]

CCCCCCCCCCCCCC(=O)OC
inactive: outcome [1] | Potency [19] | outcome [3] | outcome [4] | outcome [5] | outcome [6] | outcome [7] | outcome [9] | outcome [10] | outcome [11] | outcome [13] | outcome [14] | Potency [15] | outcome [18]

O=CO
inactive: activity change, negative = cytotoxicity [16] 17.2% [at 8.08 µM] | activity change, negative = cytotoxicity [2] 10.1% [at 8.08 µM] | fluorescence, relative to Rose Bengal [3] 0.134% [at 9.17 µM] | fluorescence, % of fluorescein control [4] -0.0157% [at 9.17 µM] | fluorescence, % of triamterene [5] 0.001% [at 9.17 µM] | fluorescence, % of fluorescent control [6] 0.473% [at 9.17 µM] | fluorescence, % of fluorescein [7] -0.109% [at 9.17 µM] | fluorescence, % of fluorescent control [8] -0.189% [at 9.17 µM] | activity change [9] -0.0948% [at 9.17 µM] | fluorescence, % of fluorescent control [10] -0.0633% [at 9.17 µM] | fluorescence, % of fluorescent control [12] -0.136% [at 9.17 µM] | fluorescence, % of fluorescein control [13] -0.0013% [at 9.17 µM] | fluorescence, % of fluorescent control [14] 0.0876% [at 9.17 µM]

O=C(O)c1c(Cl)ccc(Cl)c1Cl
inactive: outcome [1] | Potency [19] | outcome [3] | outcome [5] | outcome [6] | outcome [7] | outcome [8] | outcome [9] | outcome [10] | outcome [11] | outcome [12] | outcome [13] | Potency [15] | outcome [18]

Cc1oc(=O)oc1CN1CCN(c2cc3c(cc2F)c(=O)c(C(=O)O)c2n3C(C)S2)CC1 (stereo not given)
inactive: outcome [1] | outcome [16] | outcome [2] | outcome [3] | outcome [5] | outcome [6] | outcome [7] | outcome [8] | outcome [9] | outcome [10] | outcome [11] | outcome [13]

Cc1nc([N+](=O)[O-])cn1-c1ccc([N+](=O)[O-])cc1
inactive: outcome [1] | outcome [16] | outcome [2] | outcome [4] | outcome [5] | outcome [6] | outcome [7] | outcome [8] | outcome [9] | outcome [10] | outcome [12] | outcome [13] | outcome [14] | Potency [15] | outcome [18]

C1CCN2C[C@@H]3C[C@@H](CN4CCCC[C@@H]34)[C@H]2C1
inactive: outcome [1] | outcome [16] | outcome [2] | Potency [17] | fluorescence, % of fluorescein control [4] -0.0003% [at 18.6 µM] | fluorescence, % of fluorescent control [6] -0.036% [at 18.6 µM] | fluorescence, % of fluorescein [7] -0.0731% [at 18.6 µM] | fluorescence, % of fluorescent control [8] 0.0698% [at 18.6 µM] | activity change [9] -0.022% [at 18.6 µM] | fluorescence, % of fluorescent control [10] 0.165% [at 18.6 µM] | fluorescence, % of fluorescent control [12] 0.101% [at 18.6 µM] | fluorescence, % of fluorescein control [13] 0.104% [at 18.6 µM] | fluorescence, % of fluorescent control [14] -0.0841% [at 18.6 µM] | Potency [15] | outcome [18]

CO/N=C(/C(=O)N[C@@H]1C(=O)N2C(C(=O)O)=C(Cn3nnc(C)n3)CS[C@H]12)c1csc(N)n1
inactive: outcome [1] | Potency [19] | outcome [2] | outcome [3] | outcome [4] | outcome [6] | outcome [7] | outcome [8] | outcome [9] | outcome [10] | outcome [12] | outcome [13] | outcome [14] | Potency [15]

CC(CC(=O)O)CC(C)(C)C (stereo not given)
inactive: outcome [1] | outcome [16] | outcome [2] | outcome [3] | outcome [4] | outcome [5] | outcome [6] | outcome [7] | outcome [8] | outcome [9] | outcome [10] | outcome [11] | outcome [12] | outcome [13] | outcome [14]

O=C(/C=C/c1ccccc1)NCCO
inactive: outcome [1] | outcome [16] | Potency [17] | outcome [3] | outcome [4] | outcome [5] | outcome [6] | outcome [7] | outcome [8] | outcome [9] | outcome [10] | outcome [11] | outcome [13] | outcome [14] | Potency [15]

NC(Cc1c[nH]c2ccccc12)C(=O)O (stereo not given)
inactive: outcome [16] | Potency [19] | outcome [2] | outcome [3] | outcome [4] | outcome [5] | outcome [6] | outcome [7] | outcome [8] | outcome [9] | outcome [10] | outcome [11] | outcome [12] | outcome [13] | outcome [14] | Potency [15]
